Source: PubChem (National Center for Advancing Translational Sciences (NCATS))
rTrxR1 inhibitor – qHTS Assay for Inhibitors of Mammalian Selenoprotein Thioredoxin Reductase 1 (TrxR1): qHTS; AID 588453, 2011; Thioredoxin reductase 1, cytoplasmic (Rattus norvegicus), O89049; recombinant rTrxR1, NADPH fluorescence consumption, selenite substrate; hit rate 1% among 390,000; Potency, µM (highest dose often 114 µM), without a hit: at the highest dose activity change, negative = inhibition, most hits filed as inhibitors; note: potency is the fitted concentration of half-maximal effect; nearly all actives have a fitted effect of over 65% in size
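Rat TrxR1 (90 nM in the dispensed reagent) was pre-reduced with 400 uM NADPH for 5 min at room temperature, then incubated with compound for 15 min. After 400 uM selenite was added, NADPH fluorescence (Ex 340/Em 450 nm) was followed for 8 min.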
mIDH1 inhibitor – qHTS for Inhibitors of mutant isocitrate dehydrogenase 1 (IDH1): qHTS; Isocitrate dehydrogenase [NADP] cytoplasmic (Homo sapiens), O75874; IDH1-R132H enzyme, NADPH consumption, diaphorase/resazurin fluorescence; Potency, µM (series often up to 76.6 µM), for the others: at the top dose activity change, negative = inhibition, usual class: inhibitors; hit rate 0.093% among 390,000; note: potency is the fitted concentration of half-maximal effect; nearly all actives have a fitted effect of over 65% in size
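IDH1-R132H (0.5 ug/mL dispensed) in pH 7.5 Tris buffer was preincubated 30 min with compound, then given a substrate mix of 0.016 mM NADPH and 2 mM alpha-KG for 80 min at room temperature; remaining NADPH was read by diaphorase/resazurin fluorescence.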
Eya2 inh – qHTS Assay for Inhibitors of the Phosphatase Activity of Eya2 | AID 488837, 2010 | hit rate 0.006% among 330,000 | Protein phosphatase EYA2 (Homo sapiens), O00167 | recombinant Eya2, OMFP fluorescence dephosphorylation (OMFP is methylfluorescein phosphate) | Potency, µM (series often up to 76.9 µM), for the others: at the highest dose activity, negative = inhibition, most hits filed as inhibitors; note: potency is the fitted concentration of half-maximal effect
Target sequence (O00167 whole entry, looked up): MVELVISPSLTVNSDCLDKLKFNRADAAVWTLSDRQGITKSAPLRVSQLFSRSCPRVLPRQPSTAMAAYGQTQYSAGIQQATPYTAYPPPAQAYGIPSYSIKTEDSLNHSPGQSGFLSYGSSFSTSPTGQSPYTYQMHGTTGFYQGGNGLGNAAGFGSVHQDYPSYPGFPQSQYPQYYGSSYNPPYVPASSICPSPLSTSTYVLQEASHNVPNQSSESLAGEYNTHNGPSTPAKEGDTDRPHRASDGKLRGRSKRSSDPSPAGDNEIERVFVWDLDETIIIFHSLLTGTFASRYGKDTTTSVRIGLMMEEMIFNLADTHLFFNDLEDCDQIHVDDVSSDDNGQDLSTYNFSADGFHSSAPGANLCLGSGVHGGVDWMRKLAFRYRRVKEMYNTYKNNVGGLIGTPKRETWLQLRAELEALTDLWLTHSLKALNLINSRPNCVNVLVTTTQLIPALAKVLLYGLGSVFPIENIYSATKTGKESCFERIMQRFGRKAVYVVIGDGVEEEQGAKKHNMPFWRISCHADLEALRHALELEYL
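Eya2 (0.2 uM) preincubated 10 min at ambient with compound, then OMFP substrate added at 50 uM; 10 min reaction in 50 mM HEPES pH 7.5, 50 mM NaCl, 5 uM MgCl2, 0.05% BSA, 1 mM DTT. Fluorescence read at Ex 485/Em 525 nm.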
TrxR1 substrate – qHTS Assay for Substrates of Mammalian Selenoprotein Thioredoxin Reductase 1 (TrxR1): qHTS; Thioredoxin reductase 1, cytoplasmic (Rattus norvegicus), O89049; purified TrxR1 substrate turnover, NADPH consumption readout; Potency, µM (titrated, usually from 114 µM), without a hit: at the top dose activity change, negative = substrate turnover; hit rate 0.01% among 390,000; note: potency is the fitted concentration of half-maximal effect; nearly all actives have a fitted effect of over 50% in size
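Rat TrxR1, dispensed at 90 nM, was prereduced with 400 uM NADPH (final) for 5 min at ~22 deg C, then incubated with compound 15 min before 400 uM selenite. A first-read NADPH fluorescence drop versus no-compound background flagged substrates.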
Coupling enz – qHTS Assay for Inhibitors of Fructose-1,6-bisphosphate Aldolase from Giardia Lamblia: Coupling assay counterscreen; coupling enzyme system counterscreen, AmpLite Red fluorescence; activity change, negative = inhibition, % at 58.2 µM, hits read low; hit rate 0.67% among 290,000; in the data active = activity change below about -30%
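Compounds tested against the coupling enzymes alone at 57.5 uM final; readout was AmpLite Red fluorescence (525/598 nm) after 20 min at RT.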
Starred values were filed as active, the others as inactive; u = inconclusive; x = no result given; [ ] = remark or other dose. An excerpt weighted towards active compounds, which were near 1.5% of everything screened. Unless noted, calls come from the whole dose curve; as a rule, active = well fitted curve in the direction sought with a large enough effect; inconclusive = small, poorly fitted or top-dose-only effect, or another doubt; inactive = no such curve, though single readings can be large; an effect the other way counts as inactive or inconclusive. % is set by controls: 0 for no effect and ±100 for the full control effect.

SMILES | rTrxR1 inhibitor | mIDH1 inhibitor | Eya2 inh | TrxR1 substrate | Coupling enz
O=C(NCc1ccco1)c1ccccc1NS(=O)(=O)c1ccc(Cl)s1 | 45µM* | 0% | -14% | 1% | 3
CC(C)c1cccc(NC(=O)COC(=O)c2ccccc2OCc2cccc(Br)c2)c1 | 6% | x | x | -3% | x
CC(C)(C)c1ccc(C(=O)N2CCN(S(=O)(=O)c3ccc(Br)s3)CC2)cc1 | 15% | 1% | -4% | 0% | x
Cc1ccc(N2C(=O)CC(Sc3ccccc3C(=O)O)C2=O)cc1 (centres undefined) | u | -1% | -5% | -6% | 4
CCOC(=O)c1nn(-c2ccccc2)c(=O)c2c(N)scc12 | -19% | 7% | -4% | -11% | -45*
CN1CCN(C2=C(NS(=O)(=O)c3cccs3)C(=O)c3ccccc3C2=O)CC1 | -10% | 28% | -14% | -2% | -31*
O=c1[nH]/c(=C/c2ccc3c(c2)OCO3)c(=O)[nH]/c1=C\c1ccc2c(c1)OCO2 | 22%[0.0914 µM] | x | x | -4% | x
CCCCCCCN(C(=O)CCl)c1cccc(C)c1 | 40µM* | 3% | -11% | 4% | 4
C=C(C)CC(C)(C)C | x | x | x | x | 1
COC(=O)C1=C(C)NC(C)=C(C(=O)NCCCN2CCC(c3ccccc3)(c3ccccc3)CC2)C1c1ccc([N+](=O)[O-])cc1 (centres undefined) | x | x | x | x | 1
CCc1nnc(NC(=O)c2nc(S(=O)(=O)Cc3ccccc3)ncc2Cl)s1 | 45µM* | 3% | -3% | 1% | x
Cc1c(Cl)sn(-c2ccc(Cl)cc2)c1=O | 5µM* | 0% | -17% | -12% | 7
Nc1ccc2ncccc2c1 | -5% | 15% | -10% | -3% | -39*
Cc1nn(-c2ccccn2)c2c1C(=O)C(Br)CC2 (centres undefined) | 13µM* | 17% | 2% | -6% | -64*
CC(C)CN1C(=O)CC(Sc2ccccc2C(=O)O)C1=O (centres undefined) | u | 3% | -14% | 5% | 6
O=c1[nH]c(Sc2ccc([N+](=O)[O-])cc2[N+](=O)[O-])nc2ccccc12 | 3.2µM* | 0% | x | -5% | x
COc1ccccc1NC1=C(NC(C)=O)C(=O)c2ccccc2C1=O | 4.5µM* | 3% | 2% | 5% | -56*
Cc1cccc(NC(=O)CSc2nc(N)cc(N)n2)c1 | 8% | 1% | 0% | 7% | 0
Cc1nc2c(c(=O)c3ccccc3n2C)c(=O)n1C1CCCCCC1 | 1%[57.1 µM] | 4% | -9% | 7%[57.1 µM] | -3
C#CCSc1nccc(-c2nn(-c3ccc(C)cc3)ccc2=O)n1 | 79µM* | 8% | -1% | 20% | 1
CC(=O)c1ccc2c(c1)C1C=CCC1C(c1ccc(S(=O)(=O)N3CCOCC3)cc1)N2 (centres undefined) | 50µM* | 2% | -3% | -9% | -9
Nc1nc(N)c2c(Oc3ccc(F)cc3)cccc2n1 | 3% | x | x | 32% | x
Cc1ccc(NC(=S)Nc2ccc3nc(-c4ccccn4)c(-c4ccccn4)nc3c2)cc1C | u | 10% | 6% | -11% | -53*
Cc1ccc(NC(=S)NC(=O)C2CCC2)cc1C | 50µM* | -2% | 1% | 3% | 0
CNC(=O)[C@H]1O[C@@H](n2cnc3c(N)ncnc32)[C@H](O)[C@H]1O | 8% | x | x | x | x
SMILES | rTrxR1 inhibitor | mIDH1 inhibitor | Eya2 inh | TrxR1 substrate | Coupling enz
CCNc1nc(C#N)nc(N2CCOCC2)n1 | -4% | x | x | 3%[0.0914 µM] | x
COc1cccc(C(=O)NC2CC3CCCC(C2)N3CC(=O)Nc2ccccc2)c1 (centres undefined) | -17% | 3% | 16% | -11% | -36*
CC(=O)NC(Cc1ccc(I)cc1)C(=O)NCC(N)C(=O)c1ccccc1 (centres undefined) | 11% | x | x | 3% | x
CCCCc1nc(S(=O)(=O)c2ccc(Cl)cc2)c(N2CCOCC2)o1 | 1.6µM* | 3% | 8% | 0%[11.4 µM] | 0
Cc1cc(C)c(NC(=S)NCC2CCN(C(C)c3ccccc3)C2)c(C)c1 (centres undefined) | 28% | 25% | -11% | 5% | -49*
CC(C)N(CCC(=O)c1ccc2ccccc2c1)Cc1ccccc1 | 3.2µM* | 4% | 5% | 25%[57.1 µM] | 16
C(=C\c1ccnc2ccccc12)/c1ccc(N(Cc2ccccc2)Cc2ccccc2)cc1 | -2% | x | x | -5% | x
CCS(=O)(=O)c1ncc(Cl)c(C(=O)N2CCN(c3cccc(Cl)c3)CC2)n1 | 0.4µM* | 11% | x | -1% | x
COC(=O)c1ccc(NC(=O)c2ccccc2OCC(=O)Nc2ccc(Br)cc2)cc1 | 4% | x | x | 9% | x
Cc1cccc(N(CC(=O)N/N=C/c2cc([N+](=O)[O-])ccc2Cl)S(C)(=O)=O)c1C | 11%[57.1 µM] | 27% | 0% | -8% | -59*
O=C(NN=C1CCCC1)c1ccc(Cl)cc1 | 6% | 12% | -10% | 0% | 3
O=S(=O)(c1ccc(Br)cc1)N1CCN(c2nc(-c3ccccc3)nc3ccccc23)CC1 | 22% | x | x | 8% | x
NC(=S)NN=C1c2ccccc2-c2c(F)c(F)c(F)c(F)c21 | 56µM* | 3% | x | -10% | x
O=c1cc(C23CC4CC(CC(C4)C2)C3)[nH][nH]1 | 14µM* | 5% | x | 9% | -21
O=C1CN(CC(=O)N2CCCCC2)c2ccccc2O1 | 25µM* | 5% | -1% | 0% | -17
CC(O)COCC1OC2OC3C(COCC(C)O)OC(OC4C(COCC(C)O)OC(OC5C(COCC(C)O)OC(OC6C(COCC(C)O)OC(OC7C(COCC(C)O)OC(OC8C(COCC(C)O)OC(OC1C(OCC(C)O)C2OCC(C)O)C(OCC(C)O)C8OCC(C)O)C(OCC(C)O)C7OCC(C)O)C(OCC(C)O)C6OCC(C)O)C(OCC(C)O)C5OCC(C)O)C(OCC(C)O)C4OCC(C)O)C(OCC(C)O)C3OCC(C)O (centres undefined) | 19% | x | x | 5% | x
Nc1nc(NCc2ccc(Cl)cc2Cl)c2[nH]cnc2n1 | 22% | x | x | 3% | x
CNc1cc(C(=O)O)nc2ccccc12 | u | x | x | -6% | x
Cc1ccc(C(=O)/C=C/C(=O)O)cc1 | 2.8µM* | 2% | -14% | -4% | 6
COc1ccc(CCNC(=O)CSc2ccc(-c3ccco3)nn2)cc1OC | u | -6% | 1% | 0% | -1
